# Experimental data taken from PubChem BioAssay AID1159580 (chemical genetic matrix, 2015).
# Values joined by “and” are separate entries in the source; they are usually repeats but may differ in a detail not shown here. Identical values can stand only once. Hit rate of the full screen: of about 5,500 compounds, about 2,000 (36%) were called active. About 18% were inconclusive and are not listed. Some of the results follow. A number with no mark means an inactive call. Cut-off read from the data, not from the text of the source: active = normalized growth mostly below about 0.91 (no sharp cut-off); inconclusive = no clear call, values can overlap the other calls; inactive = mostly above about 0.92.
# Assay: chemical genetic growth profiling, strain panel (AID 1159580);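 note: tested at 20 µM; growth read once vehicle control cultures reached saturation at 30 °C; 1 = growth at the plate median or of vehicle wells; lower values mean less growth of the strain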
# Settings: S. cerevisiae deletion strains, growth OD
structure (smiles),measurement,setting,value
C#CCCCCCCCCCCCC(O)CC(O)COC(C)=O (stereo unspecified),normalized growth,"locus YAL013W, strain DEP1, hits give low values",0.98
same,normalized growth,"locus YAL021C, strain ccr4, hits give low values",0.766 (active)
same,normalized growth,"locus YAL026C, strain drs2, hits give low values",0.906 (active)
same,normalized growth,"locus YAL030W, strain snc1, hits give low values",0.526 (active)
same,normalized growth,"locus YBL061C, strain skt5, hits give low values",0.841 (active)
same,normalized growth,"locus YBR009C, strain hhf1, hits give low values",0.263 (active)
same,normalized growth,"locus YBR021W, strain FUR4, hits give low values",0.925
same,normalized growth,"locus YBR023C, strain chs3, hits give low values",0.756 (active)
same,normalized growth,"locus YBR171W, strain sec66, hits give low values",0.962
same,normalized growth,"locus YBR229C, strain ROT2, hits give low values",0.982
same,normalized growth,"locus YBR231C, strain swc5, hits give low values",0.962
same,normalized growth,"locus YBR279W, strain paf1, hits give low values",0.87 (active)
same,normalized growth,"locus YCL011C, strain gbp2, hits give low values",0.32 (active)
same,normalized growth,"locus YCL016C, strain dcc1, hits give low values",0.805 (active)
same,normalized growth,"locus YCL029C, strain bik1, hits give low values",0.954
same,normalized growth,"locus YCL069W, strain vba3, hits give low values",0.852 (active)
same,normalized growth,"locus YCR088W, strain abp1, hits give low values",0.947
same,normalized growth,"locus YDL005C, strain med2, hits give low values",0.103 (active)
same,normalized growth,"locus YDL035C, strain GPR1, hits give low values",0.908
same,normalized growth,"locus YDL040C, strain nat1, hits give low values",0.973
same,normalized growth,"locus YDL074C, strain BRE1, hits give low values",0.857
same,normalized growth,"locus YDL101C, strain DUN1, hits give low values",0.975
same,normalized growth,"locus YDL134C, strain PPH21, hits give low values",0.972
same,normalized growth,"locus YDL185W, strain tfp1, hits give low values",0.963
same,normalized growth,"locus YDL192W, strain arf1, hits give low values",0.928
same,normalized growth,"locus YDR001C, strain nth1, hits give low values",0.999
same,normalized growth,"locus YDR069C, strain doa4, hits give low values",1.02
same,normalized growth,"locus YDR101C, strain arx1, hits give low values",0.916 (active)
same,normalized growth,"locus YDR137W, strain rgp1, hits give low values",0.63 (active)
same,normalized growth,"locus YDR150W, strain NUM1, hits give low values",0.992
same,normalized growth,"locus YDR159W, strain sac3, hits give low values",0.289 (active)
same,normalized growth,"locus YDR162C, strain NBP2, hits give low values",0.945
same,normalized growth,"locus YDR195W, strain ref2",0.482 (active)
same,normalized growth,"locus YDR297W, strain sur2, hits give low values",0.571 (active)
same,normalized growth,"locus YDR318W, strain mcm21, hits give low values",0.889 (active)
same,normalized growth,"locus YDR334W, strain swr1, hits give low values",1.04
same,normalized growth,"locus YDR335W, strain msn5, hits give low values",0.913 (active)
same,normalized growth,"locus YDR388W, hits give low values",0.967
same,normalized growth,"locus YDR392W, strain spt3, hits give low values",0.21 (active)
same,normalized growth,"locus YDR502C, strain sam2, hits give low values",0.923
same,normalized growth,"locus YEL003W, strain gim4, hits give low values",0.376 (active)
same,normalized growth,"locus YEL037C, strain rad23, hits give low values",0.997
same,normalized growth,"locus YEL061C, strain CIN8 (second series), hits give low values",0.872 (active)
same,normalized growth,"locus YEL061C, strain CIN8, hits give low values",0.989
same,normalized growth,"locus YER015W, strain faa2, hits give low values",0.714 (active)
same,normalized growth,"locus YER016W, strain bim1, hits give low values",0.861 (active)
same,normalized growth,"locus YER110C, hits give low values",0.965
same,normalized growth,"locus YER111C, strain swi4, hits give low values",0.927
same,normalized growth,"locus YER155C, strain BEM2 (second series), hits give low values",0.461 (active)
same,normalized growth,"locus YER155C, strain BEM2, hits give low values",0.988
same,normalized growth,"locus YER167W, strain BCK2, hits give low values",0.953
same,normalized growth,"locus YFR010W, strain ubp6, hits give low values",1.03
same,normalized growth,"locus YGL078C, strain dbp3, hits give low values",0.881 (active)
same,normalized growth,"locus YGL086W, strain mad1, hits give low values",0.91 (active)
same,normalized growth,"locus YGL167C, strain pmr1, hits give low values",0.939
same,normalized growth,"locus YGL173C, strain kem1, hits give low values",0.539 (active)
same,normalized growth,"locus YGL227W, strain vid30, hits give low values",0.72 (active)
same,normalized growth,"locus YGL240W, strain doc1, hits give low values",0.727 (active)
same,normalized growth,"locus YGL248W, strain PDE1, hits give low values",0.976
same,normalized growth,"locus YGL253W, strain hxk2, hits give low values",0.788 (active)
same,normalized growth,"locus YGR078C, strain PAC10, hits give low values",0.905
same,normalized growth,"locus YGR135W, strain pre9, hits give low values",0.918
same,normalized growth,"locus YGR229C, strain SMI1, hits give low values",0.954
same,normalized growth,"locus YGR252W, strain gcn5, hits give low values",0.831
same,normalized growth,"locus YHR013C, strain ard1, hits give low values",1.13
same,normalized growth,"locus YHR027C, strain rpn1, hits give low values",0.82 (active)
same,normalized growth,"locus YHR030C, strain SLT2, hits give low values",0.98 and 0.998
same,normalized growth,"locus YHR079C, strain IRE1 (second series), hits give low values",0.942
same,normalized growth,"locus YHR079C, strain IRE1, hits give low values",0.969
same,normalized growth,"locus YHR094C, strain hxt1, hits give low values",0.97
same,normalized growth,"locus YHR129C, strain ARP1, hits give low values",0.978
same,normalized growth,"locus YHR142W, strain chs7, hits give low values",0.624 (active)
same,normalized growth,"locus YHR200W, strain rpn10, hits give low values",0.945
same,normalized growth,"locus YIL066C, strain RNR3, hits give low values",0.885
same,normalized growth,"locus YIL073C, strain SPO22, hits give low values",0.917
same,normalized growth,"locus YIL125W, strain kgd1, hits give low values",0.965
same,normalized growth,"locus YIR030C, strain dcg1, hits give low values",0.962
same,normalized growth,"locus YJL092W, strain hpr5, hits give low values",0.963
same,normalized growth,"locus YJL095W, strain BCK1 (second series), hits give low values",0.216 (active)
same,normalized growth,"locus YJL095W, strain BCK1, hits give low values",0.935 and 1
same,normalized growth,"locus YJL115W, strain asf1, hits give low values",0.975
same,normalized growth,"locus YJL129C, strain trk1, hits give low values",0.213 (active)
same,normalized growth,"locus YJL134W, strain LCB3, hits give low values",0.997
same,normalized growth,"locus YJL154C, strain vps35, hits give low values",1.01
same,normalized growth,"locus YJL164C, strain tpk1, hits give low values",0.258 (active)
same,normalized growth,"locus YJL166W, strain qcr8, hits give low values",0.283 (active)
same,normalized growth,"locus YJL168C, strain set2, hits give low values",0.966
same,normalized growth,"locus YJL187C, strain SWE1 (second series), hits give low values",0.954
same,normalized growth,"locus YJR043C, strain POL32, hits give low values",0.897
same,normalized growth,"locus YJR066W, strain TOR1, hits give low values",0.957
same,normalized growth,"locus YJR075W, strain HOC1, hits give low values",0.947
